This is an account of results in PubChem BioAssay (EPA / NIEHS).

Each structure is given as a SMILES string. Several values for one entry are separate records, joined by “and”; a condition that tells them apart may be missing. Identical values can stand only once. Results filed as inconclusive are left out. Some structures have more than one record in an assay (separate samples or runs), and their calls can disagree. Activity calls are given as the source filed them. The calls were made as follows, unless noted: active = hit-call score of the fitted dose curve at least 0.9, where 1 is the maximum; inconclusive = response in the unintended direction; inactive = score below 0.9.

Experiment [1] has as its target rat Peripheral-type Benzodiazepine Receptor (PBR), Tspo (gene 24230) (UniProt P16257). In words: NVS_MP_rPBR: NovaScreen (NVS) Membrane Protein Assay for rat Peripheral-type Benzodiazepine Receptor (PBR) (AID 2283335). Summed up:
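Radioligand displacement, rat kidney membrane prep, 1 h exposure, filter-based scintillation read; DMSO baseline, loss-of-signal scored. Primary screen at 25 uM in duplicate, actives followed up in concentration series.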

A short description of experiment [2]: NVS_IC_rCaBTZCHL: NovaScreen (NVS) Ion Channel Assay for Calcium Channel, Type L, Benzothiazepine Site (CaBTZCHL) (AID 2283337). Summed up:
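Radioligand binding to the benzothiazepine site of L-type Ca channels in rat cortical membranes (cell-free), 1.5 h after dosing; filter-based scintillation counting. Loss of signal relative to DMSO baseline; primary single-concentration screen at 25 uM, actives then run in concentration series.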

Experiment [3] concerns guinea pig Histamine Receptor (H2), gene 100729734. In words: NVS_GPCR_gH2: NovaScreen (NVS) G Protein-Coupled Receptor Assay for guinea pig Histamine Receptor (H2) (AID 2283342). Summed up:
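Radioligand displacement on guinea pig striatal membranes, 1 h after dosing, filter-based scintillation counting; loss of signal versus DMSO. Single-point screen at 25 uM in duplicate, then concentration-response up to 50 uM.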

Experiment [4] concerns the target chimpanzee Androgen Receptor (AR), AR (gene 747460) (UniProt O97775). As to the kind of experiment: NVS_NR_cAR: NovaScreen (NVS) Nuclear Receptor Binding Assay for chimpanzee Androgen Receptor (AR) (AID 2283346).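 Also: radioligand displacement from AR measured by scintillation counting in a cell-free assay.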 Summed up:
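Cell-free radioligand displacement using receptor protein extracted from Sf9/Sf21 cells; bound radioligand measured by scintillation counting 72 hours after chemical dosing. Loss of signal versus DMSO baseline indicates binding; primary screen single-concentration in duplicate at 25 uM, actives followed in concentration series.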

Experiment [5] addresses Estrogen receptor (Homo sapiens) (UniProt P03372). In words: NVS_NR_hER: NovaScreen (NVS) Nuclear Receptor Binding Assay for human Estrogen Receptor (ER) (AID 2283348). In outline: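 Cell-free radioligand binding with protein extracted from MCF7 cells; scintillation counting 18 hours after dosing. Loss of signal versus DMSO baseline read as displacement; primary single-concentration screen at 25 uM in duplicate, actives retested in concentration series.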

Experiment [6] shares this target. In words: OT_ER_ERaERa_1440: Odyssey Thera (OT) 24-hour HEK293T Protein-Complementation Assay for Estrogen Receptor-alpha/-alpha Homodimer (AID 2283349).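 Also: hits raise fluorescence above DMSO for agonists and antagonists alike.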 In outline:
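Readout is the rise in mean fluorescence from reporter fragment complementation when ERα LBD (aa 310-547) units dimerize in HEK293T cells. Measured 24 h after dosing and analysed as increase over DMSO control.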

The target is the same in experiment [7]. As to the kind of experiment: OT_ER_ERaERa_0480: Odyssey Thera (OT) 8-hour HEK293T Protein-Complementation Assay for Estrogen Receptor-alpha/-alpha Homodimer (AID 2283351).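 Also: rise in fluorescence from reassembled reporter fragments on ERα LBD homodimer in nucleus or whole cell.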 Summed up:
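HEK293T cells stably expressing the human ERα ligand-binding domain (aa 310-547) as a homodimer PCA were dosed with compound for 8 h. Gain of fluorescence intensity versus DMSO vehicle was read by laser scanning cytometry.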

The target of experiment [8] is rat Glutamate, MK-801 Agonist Site (GluNMDA_MK801), Grin1 (gene 24408) (UniProt P35439). In words: NVS_LGIC_rGluNMDA_MK801_Agonist: NovaScreen (NVS) Ligand-Gated Ion Channel Assay for rat Glutamate, MK-801 Agonist Site (GluNMDA_MK801) (AID 2283340). In outline:
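Radioligand binding at MK-801 site in rat forebrain membranes, 1.5 h incubation, filter-based scintillation counting. Initially 25 uM in duplicate; actives then run in concentration-response up to 50 uM, fitted for gain of signal versus DMSO.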

The target of experiment [9] is Small conductance calcium-activated potassium channel protein 1 (Rattus norvegicus) (UniProt P70606). As to the kind of experiment: NVS_IC_rKCaCh: NovaScreen (NVS) Ion Channel Assay for rat Potassium Channel, Ca2+ Act., VI (KCaCh) (AID 2283336). In outline: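 Radioligand binding to rat forebrain membranes, cell-free, read 1 hour after dosing by filter-based scintillation counting. Compounds first run in duplicate at 25 uM, actives then in concentration series; loss of signal vs DMSO indicates displacement.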

Experiment [10] has as its target Estrogen receptor (Homo sapiens) + Estrogen receptor beta (Homo sapiens) (UniProt P03372+Q92731). As to the kind of experiment: OT_ER_ERaERb_0480: Odyssey Thera (OT) 8-hour HEK293T Protein-Complementation Assay for Estrogen Receptor-alpha/-beta Heterodimer (AID 2283352). In outline:
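Compound added to HEK293T cells carrying split-reporter-tagged ER-alpha and ER-beta LBDs, incubated 8 hours, then imaged by laser scanning cytometer. Signal rise in nucleus, or nucleus and cytoplasm, over vehicle was fitted in the positive direction.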

The subject of a further experiment is NCBI gene 100848466. In words: NVS_NR_bPR: NovaScreen (NVS) Nuclear Receptor Binding Assay for bovine Progextron Receptor (PR) (AID 2283343).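 Also: actives lower bound radioligand signal below DMSO meaning displacement of the label.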 In outline:
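Bovine uterine membrane preparation, cell-free; radioligand competitive displacement measured by scintillation counting 18 hours after dosing. Loss of signal versus DMSO baseline indicates binding; primary HTS single concentration 25 uM in duplicate, actives followed in concentration series.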

The target of experiment [11] is rat Mineralocorticoid Receptor (MR), Nr3c2 (gene 25672) (UniProt P22199). As to the kind of experiment: NVS_NR_rMR: NovaScreen (NVS) Nuclear Receptor Binding Assay for rat Mineralocorticoid Receptor (MR) (AID 2283355). Summed up: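 Cell-free radioligand binding to MR in adrenalectomized rat brain supernatant, scintillation counted 24 h after dosing. Loss of signal versus DMSO baseline marks displacement. Primary screen in duplicate at 25 uM; actives retested as concentration series.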
rat Mineralocorticoid Receptor (MR), Nr3c2 (gene 25672), sequence (P22199 whole entry, looked up): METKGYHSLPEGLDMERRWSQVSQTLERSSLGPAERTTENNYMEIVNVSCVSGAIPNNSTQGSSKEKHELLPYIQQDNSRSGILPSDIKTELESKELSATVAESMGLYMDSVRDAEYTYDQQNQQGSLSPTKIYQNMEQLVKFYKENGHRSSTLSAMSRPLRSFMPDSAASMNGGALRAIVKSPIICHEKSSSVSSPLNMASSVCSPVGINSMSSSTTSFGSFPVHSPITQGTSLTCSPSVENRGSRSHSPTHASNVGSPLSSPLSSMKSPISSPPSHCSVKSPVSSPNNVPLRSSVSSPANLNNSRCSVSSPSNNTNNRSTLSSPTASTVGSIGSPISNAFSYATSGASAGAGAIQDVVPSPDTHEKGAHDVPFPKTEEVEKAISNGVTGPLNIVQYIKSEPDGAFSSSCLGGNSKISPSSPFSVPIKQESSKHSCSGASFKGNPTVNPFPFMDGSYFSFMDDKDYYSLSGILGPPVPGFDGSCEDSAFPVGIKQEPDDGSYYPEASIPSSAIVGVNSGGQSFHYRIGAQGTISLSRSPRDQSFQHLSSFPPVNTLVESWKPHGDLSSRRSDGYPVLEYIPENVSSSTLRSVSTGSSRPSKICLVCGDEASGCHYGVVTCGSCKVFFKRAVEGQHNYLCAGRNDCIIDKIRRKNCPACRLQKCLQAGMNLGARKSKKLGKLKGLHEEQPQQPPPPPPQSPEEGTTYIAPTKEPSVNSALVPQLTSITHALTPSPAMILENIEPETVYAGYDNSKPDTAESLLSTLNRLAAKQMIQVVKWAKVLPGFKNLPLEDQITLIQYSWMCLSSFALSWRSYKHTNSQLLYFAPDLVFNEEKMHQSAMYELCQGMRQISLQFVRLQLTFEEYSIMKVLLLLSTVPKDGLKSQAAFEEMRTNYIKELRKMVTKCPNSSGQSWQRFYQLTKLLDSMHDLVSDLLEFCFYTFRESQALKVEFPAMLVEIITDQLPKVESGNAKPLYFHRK

The target of experiment [12] is bovine Gamma-Aminobutyric Acid Type A Receptor Agonist (GABAR Agonist), GABRA1 (gene 780973) (UniProt P08219). In words: NVS_LGIC_bGABAR_Agonist: NovaScreen (NVS) Ligand-Gated Ion Channel Assay for bovine Gamma-Aminobutyric Acid Type A Receptor Agonist (GABAR Agonist) (AID 2283338). In outline: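 Radioligand binding to bovine cerebellar membranes in agonist format, read by filter-based scintillation counting after 1 h. Primary screen in duplicate at 25 uM, with actives followed in concentration series. Gain of signal versus DMSO.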

For experiment [13], the target named is human Constitutive Androstane Receptor (CAR), NR1I3 (gene 9970) (UniProt Q14994). As to the kind of experiment: NVS_NR_hCAR_Antagonist: NovaScreen (NVS) Nuclear Receptor Binding Assay for human Constitutive Androstane Receptor Antagonism (CAR) (AID 2283344). Summed up:
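Cell-free TR-FRET binding read 1 h after dosing, antagonist mode; loss of signal versus DMSO baseline. Primary screen in duplicate at a single 25 uM; actives retested in concentration series.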

Experiment [14] has as its target Bile acid receptor (Homo sapiens) (UniProt Q96RI1). In words: NVS_NR_hFXR_Antagonist: NovaScreen (NVS) Nuclear Receptor Binding Assay for human Farnesoid X Receptor Antagonism (FXR) (AID 2283350). In outline:
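Cell-free TR-FRET ligand-binding read-out on human FXR (NR1H4) in antagonist mode, measured 1 h after dosing. Primary screen in duplicate at 25 uM, actives retested in concentration series; signal loss scored versus DMSO.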

For experiment [15], the target named is Androgen Receptor/SRC-1 Co-activator, AR (gene 367) (UniProt P10275). As to the kind of experiment: OT_AR_ARSRC1_0960: Odyssey Thera (OT) 16-hour HEK293T Protein-Complementation Assay for Androgen Receptor/SRC-1 Co-activator (AID 2283353).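 Also: actives raise the signal above DMSO so potency reflects increased AR and SRC-1 complex.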 Summed up: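 HEK293T cells stably expressing AR and SRC-1 fused to split Venus YFP fragments via (Gly4Ser)2 linkers were dosed for 16 h. Nuclear/cytoplasmic fluorescence ratio at 488 nm, ≥400 cells per image, fitted for gain of signal versus DMSO.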
Androgen Receptor/SRC-1 Co-activator, AR (gene 367), sequence (P10275 whole entry, looked up, the tested form may be a part): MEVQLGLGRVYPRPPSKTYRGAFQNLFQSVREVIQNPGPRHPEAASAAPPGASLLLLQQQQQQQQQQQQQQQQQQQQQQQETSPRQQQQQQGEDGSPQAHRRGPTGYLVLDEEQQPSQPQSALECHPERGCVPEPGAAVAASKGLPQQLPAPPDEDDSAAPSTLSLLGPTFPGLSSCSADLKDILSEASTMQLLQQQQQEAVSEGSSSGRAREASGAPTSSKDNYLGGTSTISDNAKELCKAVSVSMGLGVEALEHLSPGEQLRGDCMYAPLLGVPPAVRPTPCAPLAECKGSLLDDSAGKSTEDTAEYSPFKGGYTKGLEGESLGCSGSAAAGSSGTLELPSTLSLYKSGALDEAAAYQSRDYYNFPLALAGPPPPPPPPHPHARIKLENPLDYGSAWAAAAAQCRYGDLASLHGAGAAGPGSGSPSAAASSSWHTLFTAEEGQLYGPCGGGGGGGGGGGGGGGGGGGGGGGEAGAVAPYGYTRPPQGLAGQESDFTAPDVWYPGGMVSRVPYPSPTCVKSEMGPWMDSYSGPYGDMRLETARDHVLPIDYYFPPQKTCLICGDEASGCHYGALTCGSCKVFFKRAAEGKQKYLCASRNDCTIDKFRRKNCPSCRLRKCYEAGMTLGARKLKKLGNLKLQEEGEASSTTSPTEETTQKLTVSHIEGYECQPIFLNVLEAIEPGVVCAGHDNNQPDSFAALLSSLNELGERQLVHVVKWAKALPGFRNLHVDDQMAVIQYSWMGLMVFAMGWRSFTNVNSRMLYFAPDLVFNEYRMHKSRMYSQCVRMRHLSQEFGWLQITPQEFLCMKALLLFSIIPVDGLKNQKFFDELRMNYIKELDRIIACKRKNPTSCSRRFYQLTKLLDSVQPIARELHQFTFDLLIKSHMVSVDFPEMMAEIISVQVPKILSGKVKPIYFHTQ

Experiment [16] shares this target. In words: OT_AR_ARSRC1_0480: Odyssey Thera (OT) 8-hour HEK293T Protein-Complementation Assay for Androgen Receptor/SRC-1 Co-activator (AID 2283354).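 Also: hits raise the complementation signal above DMSO so AC50 marks enhancers.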 In outline:
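HEK293T cells stably expressing AR and SRC-1 fused to split Venus YFP fragments via (Gly4Ser)2 linkers were read 8 h after compound dosing. Complementation was imaged at 488 and 635nm, and nuclear/cytoplasmic fluorescence ratio (488nm) was taken over ≥400 cells; gain-of-signal versus DMSO.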

Experiment [17] has as its target Glutamate receptor ionotropic, kainate 1 (Rattus norvegicus) (UniProt P22756). As to the kind of experiment: NVS_IC_rKAR: NovaScreen (NVS) Ion Channel Assay for rat Kainic Acid Receptors (KAR) (AID 2283334; active = hit-call score of the fitted dose curve at least 0.9, where 1 is the maximum; inactive = score below 0.9). In outline: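 Radioligand displacement binding using rat forebrain membranes, 1 h incubation, filter-based scintillation counting. Screened in duplicate at 25 uM, with actives retested in concentration-response up to 50 uM; fitted against DMSO.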

Estrogen receptor (Homo sapiens) + Estrogen receptor beta (Homo sapiens), sequence (P03372 whole entry, looked up): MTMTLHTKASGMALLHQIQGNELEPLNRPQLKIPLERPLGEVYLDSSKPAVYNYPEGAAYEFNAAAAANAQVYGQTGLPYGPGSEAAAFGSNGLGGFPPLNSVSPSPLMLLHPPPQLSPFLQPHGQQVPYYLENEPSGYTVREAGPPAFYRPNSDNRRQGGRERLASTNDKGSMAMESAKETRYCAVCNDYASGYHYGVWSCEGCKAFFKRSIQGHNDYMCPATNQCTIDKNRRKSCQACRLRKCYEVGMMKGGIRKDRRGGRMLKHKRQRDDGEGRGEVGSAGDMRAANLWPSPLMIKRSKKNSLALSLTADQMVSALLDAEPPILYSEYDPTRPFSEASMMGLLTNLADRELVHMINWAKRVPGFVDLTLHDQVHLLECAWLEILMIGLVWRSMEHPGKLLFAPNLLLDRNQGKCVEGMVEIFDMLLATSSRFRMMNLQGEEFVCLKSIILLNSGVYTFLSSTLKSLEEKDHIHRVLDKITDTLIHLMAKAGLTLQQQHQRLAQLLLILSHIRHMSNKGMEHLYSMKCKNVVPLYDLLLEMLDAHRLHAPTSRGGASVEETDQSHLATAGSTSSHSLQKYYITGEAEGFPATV
Estrogen receptor (Homo sapiens) + Estrogen receptor beta (Homo sapiens), sequence (Q92731 whole entry, looked up): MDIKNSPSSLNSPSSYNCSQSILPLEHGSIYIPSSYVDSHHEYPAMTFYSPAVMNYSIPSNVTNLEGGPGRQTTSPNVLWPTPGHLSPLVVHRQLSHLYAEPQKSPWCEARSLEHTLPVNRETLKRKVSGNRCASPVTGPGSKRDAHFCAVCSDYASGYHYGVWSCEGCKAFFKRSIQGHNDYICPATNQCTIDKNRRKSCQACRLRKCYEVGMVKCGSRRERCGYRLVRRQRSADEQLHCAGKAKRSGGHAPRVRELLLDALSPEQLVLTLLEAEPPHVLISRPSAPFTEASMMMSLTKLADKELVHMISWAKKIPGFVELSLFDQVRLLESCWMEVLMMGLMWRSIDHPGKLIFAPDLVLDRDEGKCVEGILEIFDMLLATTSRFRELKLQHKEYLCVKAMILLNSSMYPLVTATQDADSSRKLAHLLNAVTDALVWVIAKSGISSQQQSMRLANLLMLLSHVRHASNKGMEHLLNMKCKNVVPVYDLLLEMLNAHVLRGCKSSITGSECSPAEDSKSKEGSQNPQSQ
Estrogen receptor (Homo sapiens), sequence (P03372 whole entry, looked up): as the sequence (P03372 whole entry, looked up) above
chimpanzee Androgen Receptor (AR), AR (gene 747460), sequence (O97775 whole entry, looked up): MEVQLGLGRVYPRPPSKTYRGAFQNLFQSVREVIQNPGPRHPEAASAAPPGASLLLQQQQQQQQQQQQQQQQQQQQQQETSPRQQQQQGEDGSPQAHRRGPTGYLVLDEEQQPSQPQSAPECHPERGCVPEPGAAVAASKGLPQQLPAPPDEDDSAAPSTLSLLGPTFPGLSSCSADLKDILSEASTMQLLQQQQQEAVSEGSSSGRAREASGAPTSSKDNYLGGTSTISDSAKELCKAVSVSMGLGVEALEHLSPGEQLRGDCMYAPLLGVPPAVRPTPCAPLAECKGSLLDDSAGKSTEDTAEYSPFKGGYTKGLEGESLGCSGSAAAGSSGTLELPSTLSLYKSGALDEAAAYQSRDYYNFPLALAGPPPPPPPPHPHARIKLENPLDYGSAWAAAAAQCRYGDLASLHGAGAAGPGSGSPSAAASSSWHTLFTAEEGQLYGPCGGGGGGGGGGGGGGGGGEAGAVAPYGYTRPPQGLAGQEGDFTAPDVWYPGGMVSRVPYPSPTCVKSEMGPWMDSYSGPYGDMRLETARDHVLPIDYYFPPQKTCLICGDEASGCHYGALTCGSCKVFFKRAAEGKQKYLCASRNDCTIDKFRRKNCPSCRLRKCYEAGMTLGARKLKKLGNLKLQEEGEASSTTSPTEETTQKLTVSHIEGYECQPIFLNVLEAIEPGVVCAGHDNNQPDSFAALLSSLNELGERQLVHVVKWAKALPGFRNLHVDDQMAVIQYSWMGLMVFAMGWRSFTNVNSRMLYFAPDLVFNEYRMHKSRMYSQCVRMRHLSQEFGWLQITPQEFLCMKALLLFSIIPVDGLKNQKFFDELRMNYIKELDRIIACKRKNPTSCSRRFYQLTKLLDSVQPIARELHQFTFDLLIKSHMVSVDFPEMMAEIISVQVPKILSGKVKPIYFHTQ
rat Peripheral-type Benzodiazepine Receptor (PBR), Tspo (gene 24230), sequence (P16257 whole entry, looked up): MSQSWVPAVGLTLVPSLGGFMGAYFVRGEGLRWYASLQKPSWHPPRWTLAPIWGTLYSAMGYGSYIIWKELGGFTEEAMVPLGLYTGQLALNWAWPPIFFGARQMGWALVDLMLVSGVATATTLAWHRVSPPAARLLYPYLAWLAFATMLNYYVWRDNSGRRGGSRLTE

`CCN(CC)CCNc1ccc(CNC=O)c2sc3ccc(OC)cc3c(=O)c12`: the figures for the concentration at half-maximal activity (AC50) in [1], in experiment [2] and in experiment [3] were 6.96 µM (active), 19.2 µM (active) and 11.3 µM (active), respectively. In addition, the molecule was classed as inactive in [4], in experiment [5], in [6] and in experiment [7].

As for `ClC1=C(Cl)C(Cl)(Cl)C(Cl)=C1Cl`, the molecule was classed as inactive in experiment [8], in experiment [5], in experiment [6] and in experiment [7].

For the molecule `CN(C)C=O`, the outcome in experiment [9], in experiment [5], in experiment [6], in experiment [7] and in experiment [10] was inactive.

As for `C[C@@H]1C[C@H]2[C@@H]3CCC4=CC(=O)C=C[C@]4(C)[C@@]3(F)[C@@H](O)C[C@]2(C)[C@@]1(O)C(=O)COP(=O)(O)O`, the molecule was called inactive in experiment [3], in [5], in experiment [6], in [7] and in experiment [10]. The AC50 in the experiment with NCBI gene 100848466 is 10.5 µM (active); in experiment [4], 0.0307 µM (active); in experiment [11] it was 8.69 nM (active) and 2.18 nM (active) and 33.9 nM (active).

As for `O=C(OCCOCCOC(=O)c1ccccc1)c1ccccc1`, the molecule was classed as inactive in experiment [1], in [12], in experiment [13], in experiment [6], in [14] and in experiment [7].

For the molecule `Oc1cc2ccccc2c2ccccc12`, the AC50 is 18 µM (active) in the experiment with NCBI gene 100848466, 10.1 µM (active) in experiment [4], 7.07 µM (active) in experiment [15] and 8.63 µM (active) in experiment [16]. For the same molecule, the molecule was called inactive in experiment [5], in experiment [6] and in experiment [7].

Take `COC(=O)CCCCC(=O)OC`: the result in experiment [17], in experiment [6] and in experiment [7] was inactive.

Consider `Oc1cccc(O)c1`, for which the outcome in experiment [6], in [7] and in [10] was inactive.

On to `CC(C)(C)CC(C)(C)c1ccc(O)c(-n2nc3ccccc3n2)c1`, for which the result in experiment [5], in experiment [6], in experiment [7] and in experiment [10] was inactive.

For `Cc1cc(CCN2CCN(c3nsc4ccccc34)CC2)cc2c1NC(=O)CC2(C)C`, the molecule was called inactive in experiment [5], in [6], in experiment [7] and in experiment [10]. The figures for the half-maximal activity concentration (AC50) in experiment [15] and in experiment [16] were 12.6 µM (active) and 15.4 µM (active), respectively.

Regarding `Nc1cccc2c(N)cccc12`, in [6], the AC50 is 11.9 µM (active). In addition, the result in experiment [7] and in experiment [10] was inactive.

For the molecule `c1ccc2c(c1)Cc1ccccc1-2`, the molecule was classed as inactive in experiment [5], in experiment [6], in experiment [7] and in experiment [10].

`CCCCCCCCCCCCN1CCCC1=O`: the molecule was classed as inactive in [5] and in [6].

`CC(C)(C)c1cc(C(C)(C)C)c(O)c(C(C)(C)C)c1`: the molecule was classed as inactive in experiment [6] and in [7]. For the same molecule, the concentration at half-maximal activity (AC50) in experiment [10] is 50 µM (active).

Consider `c1ccc2cc3c(ccc4ccccc43)cc2c1`, for which the outcome in experiment [5], in experiment [6], in experiment [14] and in experiment [7] was inactive.

In the case of `Cc1cc(C)c(O)c(C)c1`, the call in experiment [5], in experiment [6] and in experiment [7] was inactive.

For `Cc1ccc(S(=O)(=O)O)c(C)c1`, the AC50 in experiment [6] was 56.2 µM (active). For the same molecule, the outcome in [6] and in [7] was inactive.

In general, AC50 refers to the concentration giving half of the maximal activity seen.
